In all, about 63,000 compounds went through this assay and about 1,100 (1.7%) were called active.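 The calls were made as follows: active = compounds whose percent cytotoxicity in the single-dose primary screen, scaled between solvent and toxic-drug controls, exceeds 50; inactive = the rest.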 Only a selection was taken, and actives are over-represented in it overall. Potency and affinity values are given separately.

The nature of this assay: cytotoxicity in KRAS-transformed pancreatic duct cells, primary screen, cell-based, fluorescence, HTS (AID 431).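 Also: 0% = DMSO solvent wells and 100% = doxorubicin-treated wells.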 Conditions: HPDE-C7K KRASV12 cells, Alamar Blue viability, 48 h; at 10 µM; active compounds read high.
Take `CCOC(=O)CSC1=C(C#N)C(c2ccco2)C(C(=O)Nc2cccc(C(F)(F)F)c2)=C(C)N1` (stereo unspecified): the cytotoxicity is 28.1% (inactive).

As for `CC1CC(C)CN(c2nc3c(c(=O)[nH]c(=O)n3C)n2CCSc2nc3ccccc3o2)C1` (stereo unspecified), the cytotoxicity is 2.4% (inactive).

As to `CCOC(=O)C1=C(C)C(c2ccc(OC)cc2OC)NC(=O)N1` (stereo unspecified), the cytotoxicity was -21.1% (inactive).

Take `Cc1cc(=O)[nH]c2ccccc12`: the cytotoxicity was -5.7% (inactive).

For the compound `O=C1c2oc3ccc(F)cc3c(=O)c2C(c2ccncc2)N1CCN1CCOCC1` (stereo unspecified), the cytotoxicity was -11.5% (inactive).

Consider `CN(Cc1cc2ccccc2[nH]c1=O)S(=O)(=O)c1ccccc1`, for which the cytotoxicity is -6.2% (inactive).

`COc1ccc(-n2c(Cc3cccn3C)nnc2SCC(=O)Nc2ccc(Cl)cc2)cc1`: the cytotoxicity is 48.9% (inactive).

With `C=C(C)Cn1c(Sc2nc3ccccc3[nH]2)nc2c1c(=O)[nH]c(=O)n2C`, the cytotoxicity is 21.2% (inactive).

On to `COc1ccc(N2C(=O)C(CC(=O)Nc3ccccc3)N(Cc3ccc4c(c3)OCO4)C2=O)cc1` (stereo unspecified), for which the cytotoxicity is -9% (inactive).

As for `O=C(c1cc(-c2ccccc2)nc2ccccc12)N1CCN(c2ccccn2)CC1`, the cytotoxicity was 27.1% (inactive).

For the compound `COc1ccc(S(=O)(=O)n2nc(OC(=O)c3ccccc3)cc2N)cc1`, the cytotoxicity is 0% (inactive).

Consider `CCOC(=O)Nc1sc(=S)n(C)c1C`, for which the cytotoxicity is -11.2% (inactive).

For the compound `CCOc1cc2c(C#N)c(N3CCOCC3)nc(N)c2c(N)n1`, the cytotoxicity was 22.5% (inactive).

Consider `COc1ccc(OC)c2[nH]c(=O)c(CCNC(=O)CC(C)C)cc12`, for which the cytotoxicity is -6.6% (inactive).

For `Cn1c(CCCCCN)nc2ccccc21`, the cytotoxicity is -27.2% (inactive).

As to `CCNC(=O)CCC(=O)Nc1cc(Cl)ccc1C`, the cytotoxicity is -14.8% (inactive).

For `COc1ccc(OC)c(C2CC(=O)c3c([nH]c(C(=O)OC(C)C)c3C)C2)c1` (stereo unspecified), the cytotoxicity was 51.6% (active).

Regarding `Nc1nc(-c2ccccc2)cc(C(F)(F)F)n1`, the cytotoxicity was -1.4% (inactive).

With `CCOc1ccc(CNC(=O)NS(=O)(=O)c2ccc(OC)cc2)cc1`, the cytotoxicity is -11.3% (inactive).

Take `CC(C)C(NS(=O)(=O)c1ccc2c(c1)oc(=O)n2C)C(=O)N1CCN(Cc2ccccc2)CC1` (stereo unspecified): the cytotoxicity was 7.1% (inactive).

Turning to `CCN1C(=O)c2cccc3c(NC(=O)c4ccc5c(c4)OCCO5)ccc1c23`, the cytotoxicity was 95.1% (active).

Take `CCCCN(CCCC)S(=O)(=O)c1ccc(C(=O)Nc2nnc(COC)o2)cc1`: the cytotoxicity was 66.7% (active).

On to `Cc1ccc(C(C)C)cc1S(=O)(=O)NCc1cccnc1`, for which the cytotoxicity was 0.8% (inactive).

For `COC(=O)c1sccc1NC(=O)CN1CCN(c2ccc(F)cc2)CC1`, the cytotoxicity was 10.5% (inactive).

As for `CCOC(=O)N1CCC(NC(=O)Cn2c3c(c(-c4ccccc4Cl)cc2=O)CCC3)CC1`, the cytotoxicity was 4.9% (inactive).

In the case of `COc1ccc2cc(CN(CCc3ccccc3)Cc3nnnn3Cc3ccco3)c(=O)[nH]c2c1`, the cytotoxicity was 33.5% (inactive).

As for `Cc1cc(C(=O)N2CCN(c3ncccn3)CC2)c(C)o1`, the cytotoxicity is 6.7% (inactive).

With `CCCCCOC(=O)c1[nH]c2c(c1C)C(=O)CC(c1ccco1)C2` (stereo unspecified), the cytotoxicity was 51.4% (active).

For `Cc1ccc2oc(-c3ccc(NC(=O)c4cccnc4)cc3)nc2c1`, the cytotoxicity is 56.9% (active).

Take `Cc1nnc2ccc(N3CCN(c4cccc(C(F)(F)F)c4)CC3)nn12`: the cytotoxicity was 3.9% (inactive).

As to `COc1ccc(OC)c(C2C=C(c3ccc(C)c(C)c3)Nc3nnnn32)c1` (stereo unspecified), the cytotoxicity is 6% (inactive).

Consider `c1coc(CNc2ncnc3sc4c(c23)CCCCC4)c1`, for which the cytotoxicity was -13.4% (inactive).

For `COc1ccc(-n2c(SCCC#N)nnc2-c2cc(Cl)ccc2OC)cc1Cl`, the cytotoxicity is 54.3% (active).

On to `CCN(CC)c1ccc(NC(=O)c2ccco2)c(C)c1`, for which the cytotoxicity was 10.7% (inactive).

On to `CSc1nnc(Cn2c(=O)sc3ccccc32)n1-c1ccccc1`, for which the cytotoxicity was 13% (inactive).

Consider `COc1nc(-c2ccccc2)cc(C(F)(F)F)n1`, for which the cytotoxicity is -0.7% (inactive).

Turning to `Cc1cccc(N(CC(=O)NC2CCCCC2)C(=O)CCC(=O)Nc2cc(C)ccn2)c1`, the cytotoxicity is -11.1% (inactive).

Turning to `CCOc1ccccc1N1CCN(C(=O)Nc2cccc(Cl)c2)CC1`, the cytotoxicity is -2.1% (inactive).

With `O=C(CSc1ncnc2sc3c(c12)CCCCC3)NCc1ccco1`, the cytotoxicity was 1.1% (inactive).

As for `Cc1cccc(CN2CCN(C(=O)c3ccccc3F)CC2)c1`, the cytotoxicity was -6.8% (inactive).

In the case of `Cc1nc2ccccc2c(=O)n1/N=C/c1c(O)ccc2oc3c(c12)CCCC3`, the cytotoxicity is 72.1% (active).

As for `COc1ccccc1NC(=O)COc1ccc(C(=O)OCC(=O)N2CCCC2=O)cc1OC`, the cytotoxicity is -27.1% (inactive).

Turning to `O=c1oc2ccccc2n1CCn1c2ccccc2c2nc3ccccc3nc21`, the cytotoxicity was 14.9% (inactive).

As to `O=C(Cn1c(CO)nc2ccccc21)Nc1cc(C(F)(F)F)ccc1N1CCOCC1`, the cytotoxicity was -13.4% (inactive).

For the compound `Cc1ccccc1-c1nnc(-c2ccc(Br)cc2)o1`, the cytotoxicity is 0.4% (inactive).

As for `CCc1ccc(-n2c(SCC(=O)Nc3cc(C)[nH]n3)nc3[nH]ncc3c2=O)cc1`, the cytotoxicity was -4.9% (inactive).

Turning to `CCC(=O)NC1(C(F)(F)F)C(=O)Nc2c1c(=O)n(C)c(=O)n2C` (stereo unspecified), the cytotoxicity is -2.3% (inactive).

Regarding `CCc1cccc(CC)c1N(COC)C(=O)Cn1c(CO)nc2ccccc21`, the cytotoxicity is -6.1% (inactive).

With `Cn1c(NCCCN2CCOCC2)nc2c1c(=O)n(Cc1ccc(Cl)cc1Cl)c(=O)n2C`, the cytotoxicity is 50.6% (active).

On to `O=C(CCCn1c(=S)[nH]c2cc3c(cc2c1=O)OCO3)N1CCN(c2ncccn2)CC1`, for which the cytotoxicity is -12.6% (inactive).

For the compound `Cc1ccc(CNc2ncc(-c3ccc4c(c3)OCO4)n2C)cc1`, the cytotoxicity is -5.9% (inactive).

As to `CN=CC1=C(O)c2ccccc2C1=O`, the cytotoxicity is -1.7% (inactive).

As for `COc1ccc(C2C(C#N)=C(N)Oc3cc(O)ccc32)cc1OC` (stereo unspecified), the cytotoxicity is -2.6% (inactive).

As for `COc1cc2ccccc2cc1C(=O)N1CCN(C)CC1`, the cytotoxicity was -4.6% (inactive).

For the compound `CC1(C)CC(=O)C(C=Nc2ccc3[nH]ncc3c2)=C(O)C1`, the cytotoxicity was 14.8% (inactive).

In the case of `O=C(NCc1cccs1)c1noc2c1CCCC2`, the cytotoxicity was 5.2% (inactive).

As for `COc1ccc2c(C)nc(Nc3nc(C)cc(C)n3)nc2c1`, the cytotoxicity was -1% (inactive).

With `O=C(Nc1ccc(-n2cnnn2)cc1)C1CCC1`, the cytotoxicity is -4.6% (inactive).

In the case of `CC(=O)NC1CSCC1OC(C)=O` (stereo unspecified), the cytotoxicity is -14.9% (inactive).

Turning to `CCC1(C)Cc2c(sc3c2c(=O)n(C)c2nnc(SCc4ccccc4)n32)CO1` (stereo unspecified), the cytotoxicity is 3.4% (inactive).

As to `Cc1cccc(NC(=O)c2cc3n(n2)C(C(F)(F)F)CC(c2ccc4c(c2)OCO4)N3)c1` (stereo unspecified), the cytotoxicity was 75.8% (active).

Regarding `Cn1c(=O)c2c(nc(Br)n2Cc2c(F)cccc2Cl)n(C)c1=O`, the cytotoxicity was -11.4% (inactive).

With `COc1cccc(NC(=O)CSC2=C(C#N)C(c3ccco3)C3=C(CCCC3=O)N2)c1` (stereo unspecified), the cytotoxicity is 15.3% (inactive).

Regarding `O=C(CSc1nc(-c2ccccc2)cc(=O)[nH]1)N1CCOCC1`, the cytotoxicity was 8.9% (inactive).

As for `CCOC(=O)C(Cc1ccccc1)NC(=O)CCc1c(C)nc2ncnn2c1C` (stereo unspecified), the cytotoxicity was -0.7% (inactive).

`CC(=O)C1=C(C)NC(SCC(=O)c2ccc(Cl)cc2)=C(C#N)C1c1ccco1` (stereo unspecified): the cytotoxicity is 50.5% (active).

As to `Cc1ccc(C)c(OCC(=O)Nc2cc(C)on2)c1`, the cytotoxicity is 4.9% (inactive).

As for `O=C(Nc1ccc(Br)cc1F)c1ccncc1`, the cytotoxicity was -12.6% (inactive).

For the compound `Cc1ccc(C2C=C(c3ccccc3OC(F)F)Nc3ncnn32)cc1` (stereo unspecified), the cytotoxicity is -1.8% (inactive).

Regarding `CC(C)Cc1nc(C(N)=O)c2[nH]c(=O)n(-c3ccc(F)cc3)c2n1`, the cytotoxicity was -1.8% (inactive).

For the compound `Cn1nccc1C(=O)OCC(=O)Nc1nc(-c2ccccc2)cs1`, the cytotoxicity is -24.7% (inactive).

As to `Cc1ccc(-c2nnn(CC(=O)N(Cc3cccs3)C(C(=O)NC3CCCC3)c3ccco3)n2)o1` (stereo unspecified), the cytotoxicity was 66.5% (active).

Regarding `CN(c1ccccc1C(=O)NCc1ccco1)S(C)(=O)=O`, the cytotoxicity was 3.4% (inactive).

With `CC1Oc2ccccc2N(CC(=O)c2cccc(Cl)c2)C1=O` (stereo unspecified), the cytotoxicity is -8.4% (inactive).

On to `Fc1ccccc1-c1nc(NCCCN2CCOCC2)c2ccccc2n1`, for which the cytotoxicity is 11.7% (inactive).

In the case of `Nc1nc(-c2ccc3c(c2)OCCO3)cs1`, the cytotoxicity was -0.3% (inactive).

The values above are taken from PubChem BioAssay AID431 (Sanford-Burnham Center for Chemical Genomics, 2006).
